# Source: PubChem BioAssay
# Values joined by “and” are separate entries in the source; they are usually repeats but may differ in a detail not shown here. Equal entries are not always repeated. Inconclusive results are not listed. Active and inactive are the calls of the source.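 Rule for the calls, unless noted: active = at least 20% inhibition of 6-phosphogluconate dehydrogenase activity; inactive = the rest.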
# How the values were obtained:
# [1] = biological target: 6-phosphogluconate dehydrogenase, decarboxylating (Homo sapiens) (UniProt P52209); assay: 6PGD enzyme inhibitors, primary screen, biochemical, human, recombinant enzyme, NADPH absorbance (AID 1159550); conditions: recombinant 6PGD, NADPH absorbance 341 nm; at 10 µM; stronger effect = higher value
# 6-phosphogluconate dehydrogenase, decarboxylating (Homo sapiens), sequence (P52209 whole entry, looked up): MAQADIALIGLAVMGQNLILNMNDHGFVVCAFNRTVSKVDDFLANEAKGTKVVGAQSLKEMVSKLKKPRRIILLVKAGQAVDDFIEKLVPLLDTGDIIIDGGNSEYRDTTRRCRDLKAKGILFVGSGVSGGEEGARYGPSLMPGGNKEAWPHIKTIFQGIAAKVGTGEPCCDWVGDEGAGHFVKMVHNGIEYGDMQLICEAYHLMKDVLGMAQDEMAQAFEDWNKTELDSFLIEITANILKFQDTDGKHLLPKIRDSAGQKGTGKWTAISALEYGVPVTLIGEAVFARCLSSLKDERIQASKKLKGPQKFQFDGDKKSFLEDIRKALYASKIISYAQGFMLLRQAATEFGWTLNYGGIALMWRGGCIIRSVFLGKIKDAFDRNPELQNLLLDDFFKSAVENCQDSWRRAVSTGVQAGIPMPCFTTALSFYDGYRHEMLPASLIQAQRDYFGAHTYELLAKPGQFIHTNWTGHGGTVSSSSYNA
# [2] = growth inhibition of DIPG glioma cells, dose response, cell-based, SU-DIPG-XVII, MIPE5.0, CellTiter-Glo, qHTS (AID 1347060; cut-off not given, nearly all actives have AC50 up to about 26 µM;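 note: cells exposed to compound for 48 hours before viability readout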); conditions: SU-DIPG-XVII viability, CellTiter-Glo ATP luminescence
# [3] = growth inhibition of DIPG glioma cells, dose response, cell-based, SU-DIPG-XIII, MIPE5.0, CellTiter-Glo, qHTS (AID 1347064; cut-off not given, nearly all actives have AC50 up to about 23 µM;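 note: cells exposed to compound for 48 hours before the viability read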); conditions: SU-DIPG-XIII viability, CellTiter-Glo ATP luminescence
# [4] = viability loss in pontine glioma line – cell-based, SU-DIPG-XXV, MIPE5.0, CellTiter-Glo, qHTS, dose response (AID 1347065; cut-off not given, nearly all actives have AC50 up to about 26 µM;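 note: cells exposed to compound for 48 hours before ATP readout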); conditions: CellTiter-Glo ATP luminescence
# [5] = JHH-DIPG-1 glioma cell viability, MIPE5.0 library, CellTiter-Glo luminescence, qHTS (AID 1347067; cut-off not given, nearly all actives have AC50 up to about 26 µM;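 note: cells exposed to compound for 48 hours before readout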); conditions: JHH-DIPG-1 glioma viability, CellTiter-Glo ATP luminescence
# [6] = SU-DIPG-XXV glioma cell viability, MIPE5.0 library, qHTS (AID 1347068; cut-off not given, nearly all actives have IC50 up to about 30 µM;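 note: cells exposed to compound for 48 hours before viability readout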)
# [7] = SU-DIPG-VI glioma cell viability, MIPE4.0 library, CellTiter-Glo luminescence, qHTS (AID 1347066; cut-off not given, nearly all actives have AC50 up to about 30 µM;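 note: cells exposed to compound for 48 hours before readout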); conditions: CellTiter-Glo ATP luminescence
# [8] = biological target: ATP-dependent translocase ABCB1 (Homo sapiens) (UniProt P08183); assay: MDR1 (ABCB1) efflux transporter inhibition, cell-based (AID 377; in the data active = fluorescence slope change above about 50%); conditions: MDR1-expressing cells, fluorescent substrate accumulation slope; stronger effect = higher value; concentration not given here
# ATP-dependent translocase ABCB1 (Homo sapiens), sequence (P08183 whole entry, looked up): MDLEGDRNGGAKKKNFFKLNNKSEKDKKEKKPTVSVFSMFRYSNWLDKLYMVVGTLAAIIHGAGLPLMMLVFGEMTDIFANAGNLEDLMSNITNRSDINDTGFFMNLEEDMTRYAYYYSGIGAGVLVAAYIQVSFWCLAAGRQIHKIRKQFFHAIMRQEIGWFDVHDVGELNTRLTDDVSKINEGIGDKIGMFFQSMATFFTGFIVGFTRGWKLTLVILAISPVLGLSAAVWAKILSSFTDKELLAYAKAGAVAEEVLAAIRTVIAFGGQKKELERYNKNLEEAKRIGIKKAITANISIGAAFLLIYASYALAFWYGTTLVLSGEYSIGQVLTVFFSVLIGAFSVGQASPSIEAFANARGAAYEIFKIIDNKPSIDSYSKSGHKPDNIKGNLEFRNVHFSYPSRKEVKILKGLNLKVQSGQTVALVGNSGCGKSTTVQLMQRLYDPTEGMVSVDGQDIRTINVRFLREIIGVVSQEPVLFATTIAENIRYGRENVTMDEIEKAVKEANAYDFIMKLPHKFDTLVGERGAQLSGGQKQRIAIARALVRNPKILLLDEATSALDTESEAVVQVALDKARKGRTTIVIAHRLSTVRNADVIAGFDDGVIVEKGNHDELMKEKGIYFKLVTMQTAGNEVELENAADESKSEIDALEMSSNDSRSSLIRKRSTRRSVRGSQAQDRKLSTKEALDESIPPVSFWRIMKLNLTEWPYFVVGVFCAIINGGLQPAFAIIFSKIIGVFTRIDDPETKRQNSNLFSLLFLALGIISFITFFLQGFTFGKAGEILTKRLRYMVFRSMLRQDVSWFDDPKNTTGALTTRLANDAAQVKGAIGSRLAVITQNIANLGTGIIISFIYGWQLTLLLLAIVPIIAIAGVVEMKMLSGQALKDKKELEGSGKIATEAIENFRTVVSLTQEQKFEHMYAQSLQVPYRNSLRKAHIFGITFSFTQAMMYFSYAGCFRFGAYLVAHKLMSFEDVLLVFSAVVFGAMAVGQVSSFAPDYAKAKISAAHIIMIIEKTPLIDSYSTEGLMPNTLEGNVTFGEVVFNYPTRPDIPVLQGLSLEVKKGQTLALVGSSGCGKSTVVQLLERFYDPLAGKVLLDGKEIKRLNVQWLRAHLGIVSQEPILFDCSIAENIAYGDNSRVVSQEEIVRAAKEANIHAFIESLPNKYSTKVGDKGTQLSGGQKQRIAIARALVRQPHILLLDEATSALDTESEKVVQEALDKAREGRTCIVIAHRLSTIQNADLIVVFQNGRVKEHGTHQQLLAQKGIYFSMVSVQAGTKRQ
# [9] = hESC survival regulators, cell-based (AID 493140; call rule not given here;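 note: cells exposed to compounds for four days before counting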); conditions: human embryonic stem cell survival screen; stronger effect = higher value
# [10] = liver-stage malaria parasite growth inhibition, primary screen, cell-based, HepG2, luciferase luminescence, HepG2 viability (AID 624349; in the data active = parasite load remaining mostly below about 12%, no sharp cut-off; inactive = mostly above about 10%;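 note: 100% = mean of DMSO negative control wells on the same plate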); conditions: P. berghei liver stage in HepG2, luciferase luminescence, concentration not given here; parasite load remaining: stronger effect = lower value; viability: measured here: HepG2 viability without parasites
# [11] = sensitizers of A549 cells to miR-34 induction, primary screen, imaging, A549 dox-inducible miR-34, nuclei and caspase counts (AID 1347080;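 active = compounds whose cell count with miR-34 switched on is under 0.7 times the count with it off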); conditions: A549 miR-34 inducible, Hoechst nuclei count, 48 h
# [12] = survival rescue of mitochondrial mutant cells in low glucose, primary screen, MELAS cybrids, Rieske KO mouse fibroblasts, CellTiter-Glo (AID 1508586;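 active = mean z-score across replicates of 1.96 or higher in either the MELAS or the Rieske mutant cell line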;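 note: z relative to plate mean and SD of compound and empty wells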)
# [13] = tested on: Aerobactin synthetase IucA (Klebsiella pneumoniae, hypervirulent); assay: IucA enzyme inhibition, biochemical, LOPAC library, absorbance readout (AID 1346212; call rule not given here;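 note: 100% = no compound wells and 0% = no enzyme wells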); conditions: IucA enzyme assay, absorbance (OD) readout; stronger effect = lower value; concentration not given here
# [14] = biological target: NAD(+) hydrolase SARM1 (Homo sapiens) (UniProt Q6SZW1); assay: SARM1 TIR NADase inhibitors, cell lysate, NAD-Glo luminescence (AID 1508614;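 active = compound whose remaining NAD level is above about 45 nM, limit read from the data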;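 note: higher remaining NAD means stronger inhibition of SARM1 NADase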); conditions: SAM-TIR HEK293T lysate NADase, at 1 µM, stronger effect = higher value
# NAD(+) hydrolase SARM1 (Homo sapiens), sequence (Q6SZW1 whole entry, looked up, the tested form may be a part): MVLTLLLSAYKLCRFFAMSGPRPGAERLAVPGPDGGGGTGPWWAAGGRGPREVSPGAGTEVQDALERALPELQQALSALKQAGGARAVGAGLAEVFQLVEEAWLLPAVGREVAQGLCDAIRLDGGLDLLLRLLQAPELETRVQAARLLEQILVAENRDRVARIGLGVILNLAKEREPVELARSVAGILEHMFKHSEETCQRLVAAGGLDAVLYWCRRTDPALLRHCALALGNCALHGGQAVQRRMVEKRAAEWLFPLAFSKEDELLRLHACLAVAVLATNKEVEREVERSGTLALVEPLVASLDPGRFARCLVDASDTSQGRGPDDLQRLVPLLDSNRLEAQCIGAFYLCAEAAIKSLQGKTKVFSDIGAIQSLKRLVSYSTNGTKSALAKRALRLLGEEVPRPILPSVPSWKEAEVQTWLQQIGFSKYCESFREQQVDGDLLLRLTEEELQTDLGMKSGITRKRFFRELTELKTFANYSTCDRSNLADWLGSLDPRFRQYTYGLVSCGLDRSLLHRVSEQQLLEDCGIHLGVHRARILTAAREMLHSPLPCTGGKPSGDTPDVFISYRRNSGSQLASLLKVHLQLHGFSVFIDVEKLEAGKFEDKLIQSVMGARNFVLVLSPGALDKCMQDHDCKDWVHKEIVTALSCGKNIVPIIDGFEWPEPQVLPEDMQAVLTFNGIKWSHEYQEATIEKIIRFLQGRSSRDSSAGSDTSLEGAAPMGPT
# [15] = biological target: Mitogen-activated protein kinase 7 (Homo sapiens) (UniProt Q13164); assay: ERK5 transactivation activators in reporter cells, primary screen, cell-based, HTS (AID 1508626;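 active = luciferase signal above three times the same-plate solvent-only control wells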;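 note: luciferase driven by Gal4-ERK5 fusion binding five Gal4 sites before minimal TATA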); conditions: HeLa Gal4-ERK5 transactivation, 18 h, at 5 µM, stronger effect = higher value
# Mitogen-activated protein kinase 7 (Homo sapiens), sequence (Q13164 whole entry, looked up, the tested form may be a part): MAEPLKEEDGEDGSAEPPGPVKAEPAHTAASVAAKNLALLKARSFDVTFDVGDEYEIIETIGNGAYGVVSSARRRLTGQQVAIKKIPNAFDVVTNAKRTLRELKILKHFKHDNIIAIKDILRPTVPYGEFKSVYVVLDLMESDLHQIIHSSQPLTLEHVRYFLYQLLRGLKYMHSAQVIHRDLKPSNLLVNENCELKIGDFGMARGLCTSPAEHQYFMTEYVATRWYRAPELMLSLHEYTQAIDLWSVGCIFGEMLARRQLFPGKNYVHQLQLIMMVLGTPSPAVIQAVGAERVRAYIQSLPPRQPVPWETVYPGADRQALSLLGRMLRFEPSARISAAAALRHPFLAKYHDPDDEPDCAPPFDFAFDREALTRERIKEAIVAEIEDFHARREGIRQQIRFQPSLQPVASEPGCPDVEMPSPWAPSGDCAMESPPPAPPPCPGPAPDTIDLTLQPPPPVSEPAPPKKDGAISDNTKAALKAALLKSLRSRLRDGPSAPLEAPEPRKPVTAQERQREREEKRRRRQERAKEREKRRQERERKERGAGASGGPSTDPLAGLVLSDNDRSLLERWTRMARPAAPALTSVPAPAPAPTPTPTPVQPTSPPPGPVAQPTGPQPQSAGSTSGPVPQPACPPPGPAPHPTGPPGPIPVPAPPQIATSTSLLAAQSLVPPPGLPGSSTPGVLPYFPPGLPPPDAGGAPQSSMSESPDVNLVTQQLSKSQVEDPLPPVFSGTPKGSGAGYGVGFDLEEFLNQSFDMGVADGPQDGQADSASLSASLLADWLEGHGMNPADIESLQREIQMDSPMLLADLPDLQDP
# [16] = viability rescue of complex I mutant cybrids, primary screen, cell-based, galactose medium, ATP luminescence (AID 1645843;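 active = z-score of at least 1.8 in each of two replicates, scored against plate mean and spread of sample wells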;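 note: positive z means more ATP and so rescue of galactose-driven cybrid death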); conditions: complex I mutant cybrid cells, 72 h, stronger effect = higher value
# [17] = tested on: Aerobactin synthetase IucA (Klebsiella pneumoniae hvKP1); assay: Biochemical IucA enzyme inhibition primary screen of the Spectrum library (AID 1346200; call rule not given here;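 note: 100% = wells without compound and 0% = wells lacking enzyme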); conditions: malachite green pyrophosphate, A620, at 8 µM, stronger effect = lower value
# [18] = measured here: relative caspase fold change +Dox/-Dox
# [19] = measured here: total cells with miR-34 induction, stronger effect = lower value
# [20] = measured here: total cells without miR-34 induction
# [21] = MELAS cybrid survival, CellTiter-Glo 48 h, stronger effect = higher value
# [22] = Rieske KO mouse fibroblast survival, CellTiter-Glo 72 h
smiles,measurement,setting,value
CC(C)[C@]12O[C@H]1[C@@H]1O[C@@]13[C@@]1(C)CCC4=C(COC4=O)[C@@H]1C[C@@H]1O[C@@]13C2=O,inhibition,[1],3.27% (inactive)
same,AC50,[2],295 nM (active)
same,AC50,[3],263 nM (active)
same,AC50,[4],372 nM (active)
same,AC50,[5],132 nM (active)
same,IC50,[6],372 nM (active)
CCCCCC[C@H]1C(=O)O[C@H](C)[C@H](NC(=O)c2cccc(NC=O)c2O)C(=O)O[C@@H](C)[C@@H]1OC(=O)CC(C)C,inhibition,[1],3.85% (inactive)
same,AC50,[7],1320 nM (active)
C[C@]12CCC(=O)C=C1C=C[C@@H]1[C@@H]2CC[C@@]2(C)[C@H]1CC[C@@]2(O)CCC(=O)O,fluorescence slope change,[8],75% (active)
same,survival,[9],19.2 (inactive)
same,parasite load remaining,[10],48.7% (inactive) and 84.2% (inactive)
same,viability,[10],45.8% and 86.3%
same,inhibition,[1],-4.06% (inactive)
same,fold change,[11]; stronger effect = lower value,0.935 (inactive)
same,fold change,[11]; [18],1.18
same,cell count,[11]; [19],8420
same,cell count,[11]; [20],9010
same,z-score,[12]; [21],0.754 (inactive)
same,z-score,[12]; [22],0.299
Oc1ccc2c3c1O[C@H]1[C@@H](O)CC[C@@]4(O)[C@@H](C2)N(CC2CCC2)CC[C@]314,fluorescence slope change,[8],211% (active)
same,survival,[9],24.5 (inactive)
same,parasite load remaining,[10],32.6% (inactive) and 106% (inactive) and 79.1% (inactive)
same,viability,[10],52.8% and 85.6% and 172%
same,inhibition,[1],-20.2% (inactive)
same,remaining activity,[13],118% (inactive)
same,fold change,[11]; stronger effect = lower value,0.924 (inactive) and 0.934 (inactive)
same,fold change,[11]; [18],1.19 and 1.05
same,cell count,[11]; [19],9080 and 10200
same,cell count,[11]; [20],9820 and 11000
same,z-score,[12]; [21],0.883 (inactive) and 0.331 (inactive)
same,z-score,[12]; [22],0.202 and -0.251
same,remaining NAD,[14],10 nM (inactive)
same,luciferase signal,[15],52 AU (inactive)
same,z-score,[16],0.78 (inactive)
CSc1nc(NC(C)C)nc(NC(C)C)n1,inhibition,[1],-9.01% (inactive)
same,activity remaining,[17],98.6% (inactive)
same,luciferase signal,[15],60 AU (inactive)
